Measured values: PubChem BioAssay AID1159580 (chemical genetic matrix, 2015)
Out of some 5,500 compounds screened, about 2,000 (36%) were called active. Not shown: some 18% with an inconclusive outcome. Rule as the data show it: active = normalized growth mostly below about 0.91 (no sharp cut-off); inconclusive = no clear call, values can overlap the other calls; inactive = mostly above about 0.92. This is one part of the list.

Assay: chemical genetic growth profiling, strain panel (AID 1159580);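 also: tested at 20 µM; growth read once vehicle control cultures reached saturation at 30 °C; 1 = growth at the plate median or of vehicle wells; lower values mean less growth of the strain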
Conditions: growth OD

Measured: normalized growth

COC1=CC23CCCN2CCc2cc4c(cc2C3C1O)OCO4 (centres undefined)
inactive: S. cerevisiae deletion strains, locus YJL187C, strain SWE1, stronger effect = lower value 1.02 | S. cerevisiae deletion strains, locus YJR043C, strain POL32, stronger effect = lower value 0.999 | S. cerevisiae deletion strains, locus YJR066W, strain TOR1, stronger effect = lower value 0.92 | S. cerevisiae deletion strains, locus YJR075W, strain HOC1, stronger effect = lower value 1.01 | S. cerevisiae deletion strains, locus YKL009W, strain mrt4, stronger effect = lower value 1.01 | S. cerevisiae deletion strains, locus YKL068W, stronger effect = lower value 1 | S. cerevisiae deletion strains, locus YKL085W, strain MDH1 (second series), stronger effect = lower value 1.01 | S. cerevisiae deletion strains, locus YKL085W, strain MDH1, stronger effect = lower value 1.01 | S. cerevisiae deletion strains, locus YKL160W, strain elf1, stronger effect = lower value 1.02 | S. cerevisiae deletion strains, locus YKL190W, strain CNB1, stronger effect = lower value 1 | S. cerevisiae deletion strains, locus YKR001C, strain vps1, stronger effect = lower value 1.01 | S. cerevisiae deletion strains, locus YKR026C, strain gcn3, stronger effect = lower value 1.02 | S. cerevisiae deletion strains, locus YKR091W, strain srl3, stronger effect = lower value 1.02 | S. cerevisiae deletion strains, locus YLL001W, strain dnm1, stronger effect = lower value 1.02 | S. cerevisiae deletion strains, locus YLL026W, stronger effect = lower value 1.02 | S. cerevisiae deletion strains, locus YLL041C, strain sdh2, stronger effect = lower value 1.02 | S. cerevisiae deletion strains, locus YLR027C, strain aat2, stronger effect = lower value 1.01 | S. cerevisiae deletion strains, locus YLR039C, strain RIC1, stronger effect = lower value 1.04 | S. cerevisiae deletion strains, locus YLR058C, strain SHM2, stronger effect = lower value 1 | S. cerevisiae deletion strains, locus YLR102C, strain apc9, stronger effect = lower value 1 | S. cerevisiae deletion strains, locus YLR113W, strain HOG1, stronger effect = lower value 0.959 | S. cerevisiae deletion strains, locus YLR221C, strain rsa3, stronger effect = lower value 1.03 | S. cerevisiae deletion strains, locus YLR258W, strain gsy2, stronger effect = lower value 1.02 | S. cerevisiae deletion strains, locus YLR262C, strain YPT6 (second series), stronger effect = lower value 1.04 | S. cerevisiae deletion strains, locus YLR262C, strain YPT6, stronger effect = lower value 1.04 | S. cerevisiae deletion strains, locus YLR268W, strain sec22, stronger effect = lower value 1.02 | S. cerevisiae deletion strains, locus YLR320W, strain mms22, stronger effect = lower value 1.05 | S. cerevisiae deletion strains, locus YLR330W, strain CHS5, stronger effect = lower value 1 | S. cerevisiae deletion strains, locus YLR342W, strain FKS1 (second series), stronger effect = lower value 0.997 | S. cerevisiae deletion strains, locus YLR342W, strain FKS1, stronger effect = lower value 1.02 | S. cerevisiae deletion strains, locus YLR357W, strain rsc2, stronger effect = lower value 1.06 | S. cerevisiae deletion strains, locus YLR370C, strain arc18, stronger effect = lower value 1.03 | S. cerevisiae deletion strains, locus YLR371W, strain rom2, stronger effect = lower value 1.01 | S. cerevisiae deletion strains, locus YLR384C, strain iki3, stronger effect = lower value 1.02 | S. cerevisiae deletion strains, locus YLR418C, strain cdc73, stronger effect = lower value 0.992 | S. cerevisiae deletion strains, locus YML016C, strain PPZ1, stronger effect = lower value 1 | S. cerevisiae deletion strains, locus YML032C, strain rad52, stronger effect = lower value 0.98 | S. cerevisiae deletion strains, locus YML120C, strain ndi1, stronger effect = lower value 1.02 | S. cerevisiae deletion strains, locus YML124C, strain tub3, stronger effect = lower value 1 | S. cerevisiae deletion strains, locus YMR058W, strain fet3, stronger effect = lower value 1.03 | S. cerevisiae deletion strains, locus YMR078C, strain ctf18, stronger effect = lower value 1.01 | S. cerevisiae deletion strains, locus YMR125W, strain sto1, stronger effect = lower value 1.04 | S. cerevisiae deletion strains, locus YMR129W, stronger effect = lower value 1.02 | S. cerevisiae deletion strains, locus YMR205C, strain PFK2, stronger effect = lower value 1.05 | S. cerevisiae deletion strains, locus YMR223W, strain ubp8, stronger effect = lower value 1.01 | S. cerevisiae deletion strains, locus YMR231W, strain pep5, stronger effect = lower value 1.02 | S. cerevisiae deletion strains, locus YMR307W, strain GAS1, stronger effect = lower value 0.984 | S. cerevisiae deletion strains, locus YNL067W, strain RPL9B, stronger effect = lower value 0.99 | S. cerevisiae deletion strains, locus YNL071W, strain lat1, stronger effect = lower value 1.02 | S. cerevisiae deletion strains, locus YNL183C, strain NPR1, stronger effect = lower value 0.926 | S. cerevisiae deletion strains, locus YNL209W, strain ssb2, stronger effect = lower value 1.02 | S. cerevisiae deletion strains, locus YNL233W, strain BNI4, stronger effect = lower value 0.989 | S. cerevisiae deletion strains, locus YNL248C, strain rpa49, stronger effect = lower value 1.04 | S. cerevisiae deletion strains, locus YNL250W, strain rad50, stronger effect = lower value 1.01 | S. cerevisiae deletion strains, locus YNL271C, strain bni1, stronger effect = lower value 1.01 | S. cerevisiae deletion strains, locus YNL298W, strain CLA4, stronger effect = lower value 1.01 | S. cerevisiae deletion strains, locus YNL307C, strain MCK1, stronger effect = lower value 1.01 | S. cerevisiae deletion strains, locus YNL322C, strain KRE1 (second series), stronger effect = lower value 1.02 | S. cerevisiae deletion strains, locus YNR049C, strain mso1, stronger effect = lower value 1.05 | S. cerevisiae deletion strains, locus YNR052C, strain pop2, stronger effect = lower value 1 | S. cerevisiae deletion strains, locus YOL012C, strain htz1 0.879 | S. cerevisiae deletion strains, locus YOL147C, strain pex11, stronger effect = lower value 1.01 | S. cerevisiae deletion strains, locus YOR001W, strain rrp6, stronger effect = lower value 1.04 | S. cerevisiae deletion strains, locus YOR061W, strain CKA2, stronger effect = lower value 1.01 | S. cerevisiae deletion strains, locus YOR069W, strain VPS5, stronger effect = lower value 1.01 | S. cerevisiae deletion strains, locus YOR070C, strain gyp1, stronger effect = lower value 1.02 | S. cerevisiae deletion strains, locus YOR080W, strain dia2, stronger effect = lower value 1.03 | S. cerevisiae deletion strains, locus YOR083W, strain WHI5, stronger effect = lower value 1.03 | S. cerevisiae deletion strains, locus YOR106W, strain vam3, stronger effect = lower value 1.03 | S. cerevisiae deletion strains, locus YOR136W, strain idh2, stronger effect = lower value 1.01 | S. cerevisiae deletion strains, locus YOR144C, strain elg1, stronger effect = lower value 1.01 | S. cerevisiae deletion strains, locus YOR184W, strain ser1, stronger effect = lower value 0.999 | S. cerevisiae deletion strains, locus YOR231W, strain MKK1, stronger effect = lower value 0.972 | S. cerevisiae deletion strains, locus YOR265W, strain rbl2, stronger effect = lower value 1.05 | S. cerevisiae deletion strains, locus YOR270C, strain vph1, stronger effect = lower value 1.09 | S. cerevisiae deletion strains, locus YOR290C, strain snf2, stronger effect = lower value 1 | S. cerevisiae deletion strains, locus YOR316C, strain cot1, stronger effect = lower value 1.01 | S. cerevisiae deletion strains, locus YPL051W, strain arl3, stronger effect = lower value 1.02 | S. cerevisiae deletion strains, locus YPL055C, strain LGE1, stronger effect = lower value 0.999 | S. cerevisiae deletion strains, locus YPL078C, strain atp4, stronger effect = lower value 1.03 | S. cerevisiae deletion strains, locus YPL106C, strain sse1, stronger effect = lower value 1.03 | S. cerevisiae deletion strains, locus YPL240C, strain hsp82, stronger effect = lower value 1.02 | S. cerevisiae deletion strains, locus YPL256C, strain CLN2, stronger effect = lower value 0.949 | S. cerevisiae deletion strains, locus YPR119W, strain clb2, stronger effect = lower value 1 | S. cerevisiae deletion strains, locus YPR141C, strain kar3, stronger effect = lower value 1.01 | S. cerevisiae deletion strains, locus YPR163C, strain tif3, stronger effect = lower value 1.01 | S. cerevisiae deletion strains, locus YPR167C, strain met16, stronger effect = lower value 0.998 | S. cerevisiae deletion strains, strain wtn01, stronger effect = lower value 1.02 | S. cerevisiae strains, strain wild type, stronger effect = lower value 1
